# About 79,000 compounds went through this panel and 15% of them were active in at least one assay; those are over-represented in the sample as a whole. Active and inactive are the calls of the source. No stated cut-off is given here; in the data, active means growth inhibition above about 70%; inactive means the rest.
# Assay: NCI Yeast Anticancer Drug Screen. Data for the mec2-1 strain (AID 157)
# Settings: S. cerevisiae mec2-1 strain, at 50.0 µM, hits give high values
# Summary of the method: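 Using mec2-1 yeast: add compound, measure growth, express inhibition versus vehicle-treated cultures.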
row,Compound,growth inhibition
1,Clc1ccc(C2SCc3nc4ccccc4n32)cc1Cl (stereo unspecified),98.1% (active)
2,OC(CBr)c1c(Br)ccc2ccccc12 (stereo unspecified),5.75% (inactive)
3,O=C1OC(c2cccc(Cl)c2)Sc2ccccc21 (stereo unspecified),19.4% (inactive)
4,c1ccc(N2CCN(c3ccccc3)C2Cc2c[nH]c3ccccc23)cc1,98.4% (active)
5,CC(=O)c1sc(Nc2ccc(Cl)c(Cl)c2)nc1C,81% (active)
6,Cc1ncn(-c2ccccc2O)c1C,8.05% (inactive)
7,C[n+]1c(/C=C/c2ccc(N3CCCC3)cc2)sc2ccccc21,99.2% (active)
8,COc1ccc(-c2c(C#N)c(S)n(NS(=O)(=O)c3ccc(C)cc3)c(=O)c2C#N)cc1,69.1% (inactive)
9,N#Cc1c(-c2ccc(Cl)c(Cl)c2)c(-c2ccc(Cl)c(Cl)c2)nn(CCO)c1=O,97.6% (active)
10,NCc1ccc(O)c(O)c1O,14.4% (inactive)
11,C[CH2][Sn]([CH2]C)([O]C(=O)c1cc(OC)c(OC)c(OC)c1)[O][Sn]([CH2]C)([CH2]C)[O]C(=O)c1cc(OC)c(OC)c(OC)c1,12.7% (inactive)
12,C=CCNCCC1CCCCCC1,97.5% (active)
13,Cc1ccc(/C=C/C(=O)/C=C/c2ccc(C)o2)o1,71.3% (active)
14,CCCC(=O)c1cc(O)c(O)c(CN(C)Cc2cc(Cl)cc(C)c2O)c1O,52.5% (inactive)
15,COC(=O)/C(C#N)=C/c1cc(OC)c(O)cc1Br,40% (inactive)
16,O=C(/C=C/c1ccccc1)CCN1CCOCC1,85.3% (active)
17,c1cc2c(c3c1CN(C1CCCCC1)CO3)OCN(C1CCCCC1)C2,-29.6% (inactive)
18,CSc1nc2ccccc2s1,23.3% (inactive)
19,CC1(C)CC(=O)C(CSC(=O)c2ccccc2)=C(O)C1,-5.45% (inactive)

# Assay: NCI Yeast Anticancer Drug Screen. Data for the sgs1 mgt1 strain (AID 161);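 further: 0% = growth of cultures given vehicle only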
# Settings: S. cerevisiae sgs1 mgt1 strain, at 5.0 µM (retest, dose inferred, filed as 0.5), hits give high values
# Summary of the method: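 Compounds are added to genetically altered yeast, and growth is compared with cultures given vehicle alone to give percent inhibition.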
row,Compound,growth inhibition
1,CCOc1ccccc1/C=C1\NC(=O)N(/C=C2\C(=O)Oc3ccccc3C2=O)C1=O,0% (inactive)
2,CC(NNC(=S)N1CCCC1)c1ccc2ccccc2n1 (stereo unspecified),22% (inactive)
3,N#Cc1c(-c2ccc(Cl)cc2)c(C#N)c(=O)n(NS(=O)(=O)c2ccccc2)c1S,30% (inactive)
4,CC(C)/C=C1\CCOC1=O,1% (inactive)
5,c1ccc(Nc2nnc3nc(-c4ccccc4)c(-c4ccccc4)nn23)cc1,19% (inactive)
6,O=C(NC(c1ccccc1)N1CCOCC1)c1ccccc1 (stereo unspecified),0% (inactive)
7,N[C@@H]1CCCC[C@@H]1N.O=C([O-])CN(CP(=O)([O-])[O-])CP(=O)([O-])[O-].[Pt+2],8% (inactive)
8,C/C=C\C(/C=C/C)(C(=O)OCCN(C)C)C(/C=C\C)(/C=C/C)C(=O)OCCN(C)C (stereo unspecified),5% (inactive)
9,COc1ccc(CCNC(=S)/N=C\C(C(=O)c2ccccc2)=C(\O)c2ccccc2)cc1OC,-2% (inactive)
10,Cc1ccccc1C1SCc2nc3ccccc3n21 (stereo unspecified),-5% (inactive)
11,O=C(Nc1ccc(Cl)cc1)Nc1nnc(/C=C/c2ccc(Cl)c(Cl)c2)o1,-1% (inactive)
12,Cc1c(CCCl)c(N=[N+]=[N-])n2c(nc3ccccc32)c1C#N,23% (inactive)
13,O=C(OCCCC(C(=O)c1ccccc1)=P(c1ccccc1)(c1ccccc1)c1ccccc1)c1ccccc1,33% (inactive)
14,O=C(c1ccccc1)c1ccc(Cl)cc1,2% (inactive)
15,O=C1C(C(O)(C(F)(F)Cl)C(F)(F)Cl)CCCC1C(O)(C(F)(F)Cl)C(F)(F)Cl (stereo unspecified),95% (active)
16,CCN(CC)C(=S)N=Nc1c(O)[nH]c2ccccc12,81% (active)
17,c1csc(-c2nnc(C34CC5CC(CC(C5)C3)C4)o2)c1,-24% (inactive)
18,C/C(O)=C(/C=N/C(=S)Nc1ccc(S(N)(=O)=O)cc1)C(=O)Nc1ccccc1C,-5% (inactive)
19,CC(C)(Oc1ccc(-c2cccc3ccccc23)cc1)C(=O)O,6% (inactive)
20,CCc1scc(C)[n+]1CC(=O)c1cccc([N+](=O)[O-])c1,11% (inactive)
21,O=C1CCC(C(c2ccccc2)(c2ccccc2)c2ccccc2)CC1=O (stereo unspecified),0% (inactive)
22,Clc1ccc(C2SCc3nc4ccccc4n32)cc1Cl (stereo unspecified),15% (inactive)
23,OC(CBr)c1c(Br)ccc2ccccc12 (stereo unspecified),3% (inactive)
24,O=C1OC(c2cccc(Cl)c2)Sc2ccccc21 (stereo unspecified),-12% (inactive)
25,c1ccc(N2CCN(c3ccccc3)C2Cc2c[nH]c3ccccc23)cc1,25% (inactive)
26,CC(=O)c1sc(Nc2ccc(Cl)c(Cl)c2)nc1C,27% (inactive)
27,Cc1ncn(-c2ccccc2O)c1C,-7% (inactive)
